Laboratory results published in PubChem BioAssay AID463173 (ICCB-Longwood Screening Facility, Harvard Medical School, 2010).
The whole screen tested about 52,000 compounds, of which about 4,300 (8.3%) were called active. This is one part of a sample in which actives are shown more often than they occur. Cut-off read from the data, not from the text of the source: active = survival mostly below about 52% (no sharp cut-off); inactive = mostly above about 56%.

These compounds were tested on DeltatarO mutant (assay: growth inhibition of S. aureus wild type versus tarO mutant, primary screen, teichoic acid synthesis inhibitors, RN4220, OD600 (AID 463173)). Conditions: OD600, 18 h, stronger effect = lower value, screened at 18.75 µg/mL (by protocol).
In the case of `c1ccc(N2CCN(c3ccccc3)C2c2cccs2)cc1`, the survival is reported as 67% (inactive).
For `CCN1C(=O)c2ccccc2Sc2ccc(NC(=O)c3ccc(C#N)cc3)cc21`, the survival was 102% (inactive).
In the case of `O=C(CCS(=O)(=O)c1cc2c(cc1Cl)NC(=O)CO2)NCc1ccccc1`, the survival is reported as 106% (inactive).
For `Cc1ccc2c(c1)-c1onc(C(=O)N3CCN(c4cc(C)ccc4C)CC3)c1CO2`, the survival was 66% (inactive).
`COc1cc2ccccc2cc1C(=O)Nc1ccc2oc(-c3cccc(Cl)c3Cl)nc2c1` was tested, and the survival was 56% (inactive).
`O=C(Nc1ccc(C(F)(F)F)cc1)c1cc(S(=O)(=O)NC2CCCCC2)ccc1F` was tested, and the survival was 92% (inactive).
`CC(=O)Nc1ccc(NS(=O)(=O)c2c(C(=O)N3CCC(C)CC3)c(C)n(C)c2C)cc1` was tested, and the survival was 20% (active).
For `C=Cc1ccc(COc2ccc3oc(-c4ccccc4)c(C(=O)OCC)c3c2)cc1`, the survival was 45% (active).
`COc1ccc2c(c1)c1c(c(=O)n(Cc3ccccc3)c(=O)n1CC(=O)NCc1ccccc1Cl)n2C` was tested, and the survival was 72% (inactive).
With `CCc1ccc(CSc2nc(-c3ccc(OC)cc3)nc3c2Cc2c(CO)cnc(C)c2O3)cc1` the survival was 72% (inactive).
`CC1CCN(C(=O)Cn2cc(SCC(=O)NCc3ccccc3Cl)c3ccccc32)CC1` was tested, and the survival was 64% (inactive).
With `CCCCC(=O)OC1=C(C(=O)c2ccccc2)N(C)S(=O)(=O)c2ccccc21` the survival was 104% (inactive).
In the case of `COc1ccc(NC(=O)c2cc3c([nH]c2=O)CC(c2ccccc2)CC3=O)cc1` (centres undefined), the survival is reported as 91% (inactive).
In the case of `O=C1CSC(c2ccccc2)N1Nc1nc(N2CCOCC2)nc(N2CCOCC2)n1` (centres undefined), the survival is reported as 101% (inactive).
With `Cc1ccc(CNC(=O)CSc2n[nH]c(-c3ccc(F)cc3)n2)cc1` the survival was 122% (inactive).
With `COc1ccc(Cl)cc1Nc1ccc2cc(S(=O)(=O)N3CCCCC3)ccc2n1` the survival was 83% (inactive).
In the case of `O=C(CN1C(=O)C2CCCCN2c2ccc(C(=O)N3CCCC3)cc21)NCc1cccc(F)c1` (centres undefined), the survival is reported as 66% (inactive).
For `COc1ccc(S(=O)(=O)N2CCCN(CC(=O)Nc3ccc(OC)cc3OC)CC2)cc1`, the survival was 72% (inactive).
`CCc1ccccc1NS(=O)(=O)c1ccc2[nH]cc(C(=O)NC3CCCC3)c(=O)c2c1` was tested, and the survival was 33% (active).
With `CCOc1ccc(Nc2nc(N)c(C(=O)c3ccccc3Cl)s2)cc1` the survival was 0% (active).
With `CCCSCCCNC(=O)CN1C(=O)COc2ccc(S(=O)(=O)N3CCCC3)cc21` the survival was 71% (inactive).
With `Cc1ccc(-c2cn3c(n2)sc2cc(C(=O)NCCCc4ccccc4)ccc23)cc1` the survival was 72% (inactive).
`Cc1ccc(NCc2cccn2-c2nnc(N3CCC(C(=O)NCc4ccc(OC(C)C)cc4)CC3)s2)cc1` was tested, and the survival was 69% (inactive).
In the case of `COc1ccccc1NC(=O)c1cn(-c2ccccc2)nc1-c1ccccc1`, the survival is reported as 95% (inactive).
With `COc1ccc(Cl)cc1-n1nnc(-c2nsc(NC(=O)c3ccccc3Cl)n2)c1C` the survival was 23% (active).
With `O=C(NCc1ccc(F)cc1)c1c2c(nc3ccccc13)C(=O)N(C1CCCCC1)C2` the survival was 102% (inactive).
For `COc1cc(C)ccc1OCCSc1nc2ccc(NC(=O)c3ccccc3F)cc2s1`, the survival was 99% (inactive).
With `C=CCc1ccccc1OCc1nc2ccccc2n1CC` the survival was 49% (inactive).
For `Cc1ccc(CCNS(=O)(=O)c2ccc3c(c2)C(C(C)C)C(=O)N3)cc1` (centres undefined), the survival was 116% (inactive).
In the case of `COc1ccccc1-c1ccnc2c(-c3ccc(Br)cc3)c(C)nn12`, the survival is reported as 94% (inactive).
`CCc1ccc(NC(=O)c2cc(=O)c3ccc(C)c(C)c3o2)cc1` was tested, and the survival was 91% (inactive).
For `O=C(Nc1ccccc1O)c1ccccn1`, the survival was 77% (inactive).
With `COc1ccc(Cl)cc1NC(=O)c1cc2c(s1)-c1ccccc1OC2` the survival was 74% (inactive).
In the case of `CCc1nc2sc3c(N4CCCCC4)ncnc3c2c2c1CCCC2`, the survival is reported as 175% (inactive).
For `CCCN1CC=C2C(C#N)=C(N)C(C#N)(C#N)C(c3ccc(OCC(N)=O)cc3)C2C1` (centres undefined), the survival was 81% (inactive).
`Cc1cc(C)nc(N2CCCC(C)C2)n1` (centres undefined) was tested, and the survival was 87% (inactive).
In the case of `CCCCN(CC)CCCNC(=O)c1cc2c(=O)[nH]c3ccccc3c2n1C`, the survival is reported as 90% (inactive).
With `CCC1Oc2ccc(C)cc2N(CC(=O)NCc2ccc(F)cc2)C1=O` (centres undefined) the survival was 70% (inactive).
For `CCCCc1ccc(C(=O)Nc2ccc3nc(N4CCN(CC)CC4)cc(C)c3c2)cc1`, the survival was 36% (active).
With `CC(=O)Nc1c(C(=O)O)oc2ccc(Cl)cc12` the survival was 58% (active).
In the case of `CCOC(=O)c1cc2c(=O)n3ccccc3nc2n(CC2CCCO2)c1=NC(=O)c1ccc(C(C)(C)C)cc1` (centres undefined), the survival is reported as 59% (inactive).
In the case of `Cc1cccc(NC(=O)Cn2c(=O)n(CCCCCC(=O)NCc3ccccc3)c(=O)c3sccc32)c1`, the survival is reported as 62% (inactive).
In the case of `COC(=O)c1ccc(NC(=O)CCc2c(C)nc3c(c(C)nn3C(C)(C)C)c2C)cc1`, the survival is reported as 59% (inactive).
For `O=C(Nc1cc(-c2nc3cc(Cl)ccc3o2)ccc1Cl)c1cc2ccccc2o1`, the survival was 82% (inactive).
For `Cn1c(=O)c2sccc2n2c(CCC(=O)N3CCN(c4cccc(Cl)c4)CC3)nnc12`, the survival was 193% (inactive).
With `Cc1ccc(-c2nc3ccccc3s2)cc1NC(=O)COc1ccccc1` the survival was 54% (inactive).
In the case of `Cc1nc2nc(SCC(=O)NC3CCCCC3)nn2c(C)c1Cc1ccccc1Cl`, the survival is reported as 25% (active).
With `COc1ccc(NC(=O)CCc2nnc3n(Cc4ccc(C)cc4)c(=O)c4ccccc4n23)cc1` the survival was 59% (inactive).
`CCOc1ccc(NC(=O)CC2C(=O)N(c3ccc(F)cc3)C(=O)N2Cc2ccc(OC)c(OC)c2)cc1` (centres undefined) was tested, and the survival was 90% (inactive).
With `NC(=O)CN1c2cccc3cccc(c23)S1(=O)=O` the survival was 104% (inactive).
In the case of `Cc1ccc(NC(=O)COc2ccc3oc4c(c3c2)CCCC4)c(C)c1`, the survival is reported as 88% (inactive).
With `CCOc1ccc(-c2n[nH]c3c2C(c2ccccc2OC)N(c2ccc(Br)cc2)C3=O)cc1` (centres undefined) the survival was 69% (inactive).
For `CC(=O)c1ccc(S(=O)(=O)Nc2cccc(-c3ccc(N4CCCCC4)nn3)c2)cc1`, the survival was 80% (inactive).
For `Cc1ccc(Cl)cc1NC(=O)C1CCN(C(=O)c2cnn(-c3ccccc3)c2-n2cccc2)CC1`, the survival was 71% (inactive).
For `CCOc1ccc(NC(=O)CN(c2ccc(Cl)cc2C)S(=O)(=O)c2ccccc2)cc1`, the survival was 45% (active).
For `CCn1nnc2cc(C(=O)Nc3ccc(OC)cc3)ccc21`, the survival was 102% (inactive).
With `CCOc1ccc(CC(=O)Nc2c(C(=O)c3ccc(C)cc3)oc3ccccc23)cc1OCC` the survival was 52% (inactive).
In the case of `COc1ccccc1N(CC(=O)NCCSc1ccccc1)S(=O)(=O)c1ccc(C)cc1`, the survival is reported as 62% (inactive).
For `CCn1c(=O)cc(OCC(=O)NCc2ccccc2OC)c2ccccc21`, the survival was 60% (inactive).
`CCCCSc1nnc2c(n1)OC(c1ccc(C)s1)Nc1ccccc1-2` (centres undefined) was tested, and the survival was 41% (active).
`COc1ccc2oc(=O)cc(CN3CCN(C(=O)c4ccccc4)CC3)c2c1` was tested, and the survival was 41% (active).
`COc1ccc(CNCc2c(C(=O)O)c(C)n(Cc3ccccc3C)c2C)cc1OC` was tested, and the survival was 91% (inactive).
For `COc1ccc(CCNC(=O)c2ccc3c(c2)N(Cc2cccc(Cl)c2)C(=O)c2ccccc2S3=O)cc1OC` (centres undefined), the survival was 94% (inactive).
In the case of `CCN(CC)c1cc(C)c2cc(NC(=O)c3cccc(OC)c3OC)ccc2n1`, the survival is reported as 95% (inactive).
`COc1ccc(-c2cc(-c3ccccc3)nc(SCC(=O)Nc3ccccc3C)c2C#N)cc1` was tested, and the survival was 56% (active).
`CN(C)S(=O)(=O)c1ccc2c(c1)nnn2CCNC(=O)Nc1ccc(Br)cc1` was tested, and the survival was 83% (inactive).
In the case of `CCn1c(=O)n(CC2CCC(C(=O)NC(C)C)CC2)c(=O)c2sccc21` (centres undefined), the survival is reported as 85% (inactive).
For `CCCCCn1c(CCNC(=O)c2cccc(C)c2)nc2ccccc21`, the survival was 32% (active).
With `CS(=O)(=O)c1ccc2nc(NC(=O)c3ccccc3)sc2c1` the survival was 81% (inactive).
For `Cc1cc(C)cc(NC(=O)c2oc3ccc4c(c3c2C)C(=O)CC(C)(C)O4)c1`, the survival was 89% (inactive).
With `CCOc1ccc(NC(=O)Cn2c(CCC(=O)O)ccc2-c2ccc(C)cc2)cc1` the survival was 65% (inactive).
In the case of `CSc1ncc(Cl)c(C(=O)Nc2ccc(S(=O)(=O)N3CCC(C)CC3)cc2)n1`, the survival is reported as 62% (inactive).
For `Cc1nc(Nc2ccc(Cl)cc2)cc(-c2ccccc2)n1`, the survival was -4% (active).
For `COc1cc(C(=O)Nc2sc(C(=O)N3CCOCC3)c(C)c2C#N)cc(OC)c1OC`, the survival was 84% (inactive).
For `CCOC(=O)c1cc2c(=O)n3ccccc3nc2n(Cc2ccco2)c1=NC(=O)c1ccc(F)cc1`, the survival was 43% (active).
`O=C(NC1CCCCC1)c1ccc2c(c1)N(Cc1cccc(F)c1)C(=O)c1ccccc1S2` was tested, and the survival was 88% (inactive).
`O=C(Nc1nnc(S(=O)(=O)N2CCN(c3ccc(F)cc3)CC2)s1)c1ccc(Cl)cc1` was tested, and the survival was 57% (inactive).
For `COc1ccc(CNC(=O)C2CCCN(C(=O)c3cnn(-c4ccc(F)cc4)c3-n3cccc3)C2)cc1` (centres undefined), the survival was 86% (inactive).
For `COc1cc(Cl)c(C)cc1NC(=O)c1ccc2c(SCC(=O)O)c3c(nc2c1)CCCC3`, the survival was 41% (active).
In the case of `Cc1ccccc1Cn1c(-c2cccs2)nc2ccccc21`, the survival is reported as 19% (active).
With `COc1ccccc1NC(=O)c1c(C)cc(C)nc1SCC(=O)c1ccc(Cl)cc1` the survival was 93% (inactive).
For `Cc1nc2c(C(=O)NC(C)c3ccccc3)cnn2c(C)c1Cc1ccccc1` (centres undefined), the survival was 72% (inactive).
In the case of `COc1ccc(NC(=O)c2nnn(Cc3nc(-c4cc(OC)c(OC)c(OC)c4)oc3C)c2C)cc1`, the survival is reported as 61% (inactive).
With `CCOC(=O)c1c(NC(=O)c2cc(-c3ccccc3OC)on2)sc(C)c1C` the survival was 61% (inactive).
In the case of `O=C(Cn1nc(Cc2cccnc2)c2ccccc2c1=O)Nc1cccc(C(F)(F)F)c1`, the survival is reported as 54% (inactive).
For `Cc1cc(N(C)Cc2ccccc2)n2nc(-c3ccc(C(C)(C)C)cc3)nc2n1`, the survival was 39% (active).
In the case of `COC(=O)c1ccc(NC(=O)CSc2nc3ccc(OC)cc3[nH]2)cc1`, the survival is reported as 184% (inactive).
With `COc1cc(CN(C(=O)Nc2cccc(Cl)c2)c2ccccn2)cc(OC)c1OC` the survival was 68% (inactive).
With `CC(=O)N(C)c1nc(-c2ccccc2)cs1` the survival was 80% (inactive).
For `CCOC(=O)c1c(S(=O)(=O)NCC(=O)Nc2cccc(CC)c2)c(C)n(C)c1C`, the survival was 84% (inactive).
For `Cc1ccn2c(Nc3ccc4c(c3)OCCO4)c(-c3ccc(C)o3)nc2c1`, the survival was 58% (active).
For `CCc1ccc(NC(=O)CSc2nc3ncccc3[nH]2)cc1`, the survival was 86% (inactive).
In the case of `CC(C)CCSc1nnc2n(-c3ccccc3)c(=O)c3c4c(sc3n12)CC(C)CC4` (centres undefined), the survival is reported as 70% (inactive).
`COc1ccc(-c2c3c(=O)n(C)c(=O)n(C)c3cn2-c2cccc(N)c2)cc1` was tested, and the survival was 79% (inactive).
